For part of these data: Entries with a potency or affinity are not part of this list.

Parameters in all cases: scale not given: direction of the effect not stated beside the values
Assay [1] addresses Protein translocase subunit SecA (Escherichia coli (strain K12)) (UniProt P10408). In words: Assay to Identify E. coli SecA ATPase Inhibitors. In kind it is functional. The following applies: 30 µM.
For assay [2], the target named is T1, Ubiquitin-activating enzyme e1, putative (Leishmania donovani (strain BPK282A1)) (UniProt E9BSI1).
T1 sequence (whole entry): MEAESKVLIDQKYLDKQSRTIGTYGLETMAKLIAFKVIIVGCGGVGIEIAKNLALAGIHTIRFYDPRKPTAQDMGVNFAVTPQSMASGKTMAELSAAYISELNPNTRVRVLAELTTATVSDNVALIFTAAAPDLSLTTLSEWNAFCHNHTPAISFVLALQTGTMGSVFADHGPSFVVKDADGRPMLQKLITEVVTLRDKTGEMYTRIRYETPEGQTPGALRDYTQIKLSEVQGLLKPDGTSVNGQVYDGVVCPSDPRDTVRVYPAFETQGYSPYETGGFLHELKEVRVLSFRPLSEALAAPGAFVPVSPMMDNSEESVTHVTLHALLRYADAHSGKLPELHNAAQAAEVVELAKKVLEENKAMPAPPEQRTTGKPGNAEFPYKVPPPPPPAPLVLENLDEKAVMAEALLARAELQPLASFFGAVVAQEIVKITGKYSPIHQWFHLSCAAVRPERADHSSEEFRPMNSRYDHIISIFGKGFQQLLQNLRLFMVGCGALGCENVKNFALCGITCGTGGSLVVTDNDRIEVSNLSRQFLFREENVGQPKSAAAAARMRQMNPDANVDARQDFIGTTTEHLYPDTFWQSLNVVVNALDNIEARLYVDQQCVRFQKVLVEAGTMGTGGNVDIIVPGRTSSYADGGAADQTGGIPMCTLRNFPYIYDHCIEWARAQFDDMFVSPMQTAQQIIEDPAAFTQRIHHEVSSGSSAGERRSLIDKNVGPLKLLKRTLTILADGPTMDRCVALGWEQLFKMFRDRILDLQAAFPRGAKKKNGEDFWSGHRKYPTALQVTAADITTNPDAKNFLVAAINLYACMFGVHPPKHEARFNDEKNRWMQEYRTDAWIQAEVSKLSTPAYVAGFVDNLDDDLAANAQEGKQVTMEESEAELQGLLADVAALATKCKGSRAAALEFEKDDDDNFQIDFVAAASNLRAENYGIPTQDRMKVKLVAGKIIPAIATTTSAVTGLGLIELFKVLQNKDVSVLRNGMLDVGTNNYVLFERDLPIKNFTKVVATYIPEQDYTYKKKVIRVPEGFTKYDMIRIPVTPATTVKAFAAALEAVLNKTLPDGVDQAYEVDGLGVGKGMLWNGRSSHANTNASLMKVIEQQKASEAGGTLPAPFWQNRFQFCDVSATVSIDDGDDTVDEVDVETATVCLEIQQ
In words: Leishmania donovani Ubiquitin Activating Enzyme (LdE1). It counts as functional. The settings on record: 30 µM.

Assay [3] deals with AMP-activated protein kinase, AMPK (Homo sapiens) (UniProt P54646+O43741+P54619+Q9UGJ0+Q9Y478+Q13131+Q9UGI9). In words: AMP-dependent Kinase enzyme assay. An in vitro enzyme assay that detects ADP turnover that is directly proportional to AMPK activity. This uses naive AMPK that is activated during the assay with MK-8722. The following applies: 30 µM. It counts as functional.

Assay [4] addresses Sialic acid-binding Ig-like lectin 9 (Homo sapiens) (UniProt Q9Y336). In words: Hs-Siglec9 ALPHAscreen SOP 20170721. The settings on record: 10 µM.
Another assay concerns Trypanosoma cruzi. In words: Trypanosoma cruzi phosphomannomutase and mannose-1-phosphate guanylyltransferase assay. In kind it is functional. The settings on record: 10 µM.
Assay [5] concerns the target T2, Arginase-2, mitochondrial (Homo sapiens) (UniProt P78540).
T2 sequence (whole entry): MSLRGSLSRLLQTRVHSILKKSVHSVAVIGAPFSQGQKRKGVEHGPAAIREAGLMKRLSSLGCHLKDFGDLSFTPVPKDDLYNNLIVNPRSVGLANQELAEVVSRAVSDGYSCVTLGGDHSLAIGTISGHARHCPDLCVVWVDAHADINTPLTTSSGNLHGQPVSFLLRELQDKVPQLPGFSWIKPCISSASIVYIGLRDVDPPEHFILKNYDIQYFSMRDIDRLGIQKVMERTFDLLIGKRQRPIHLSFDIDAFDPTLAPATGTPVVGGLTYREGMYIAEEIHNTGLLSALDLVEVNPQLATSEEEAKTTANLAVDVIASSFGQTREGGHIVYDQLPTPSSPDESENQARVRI
Put plainly: in vitro enzyme assay to detect the production of urea directly proportional to the activity of Arginase II. Note: in the data most compounds retested in dose-response had high values. The following applies: 33.3 µM. In kind it is functional.

Assay [6] has as its target T3, Proteasome subunit beta (Trypanosoma cruzi) (UniProt O96673).
T3 sequence (whole entry): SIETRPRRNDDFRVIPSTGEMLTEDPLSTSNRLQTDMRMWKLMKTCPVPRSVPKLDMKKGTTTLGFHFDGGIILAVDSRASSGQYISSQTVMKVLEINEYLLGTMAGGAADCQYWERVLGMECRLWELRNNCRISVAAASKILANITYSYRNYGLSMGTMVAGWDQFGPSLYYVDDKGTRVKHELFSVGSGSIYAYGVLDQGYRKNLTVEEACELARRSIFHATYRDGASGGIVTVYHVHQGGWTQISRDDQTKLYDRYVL
In words: Trypanosoma cruzi proteasome chymotrypsin-like activity (TcProtChymo) assay. Note: in the data most compounds retested in dose-response had high values. The following applies: 9.37 µM. It counts as functional.

The species named for another assay is Homo sapiens. In words: To identify inhibition of the IFN signalling (Jak-Stat) pathway via expression of an eGFP reporter gene under the control of an IFN-stimulated response element (ISRE) containing MxA promoter. In kind it is functional. The settings on record: 30 µM.
Assay [7] has as its target T4, Tyrosyl-tRNA synthetase, putative (Trypanosoma cruzi (strain CL Brener)) (UniProt Q4DSP6).
T4 sequence (whole entry): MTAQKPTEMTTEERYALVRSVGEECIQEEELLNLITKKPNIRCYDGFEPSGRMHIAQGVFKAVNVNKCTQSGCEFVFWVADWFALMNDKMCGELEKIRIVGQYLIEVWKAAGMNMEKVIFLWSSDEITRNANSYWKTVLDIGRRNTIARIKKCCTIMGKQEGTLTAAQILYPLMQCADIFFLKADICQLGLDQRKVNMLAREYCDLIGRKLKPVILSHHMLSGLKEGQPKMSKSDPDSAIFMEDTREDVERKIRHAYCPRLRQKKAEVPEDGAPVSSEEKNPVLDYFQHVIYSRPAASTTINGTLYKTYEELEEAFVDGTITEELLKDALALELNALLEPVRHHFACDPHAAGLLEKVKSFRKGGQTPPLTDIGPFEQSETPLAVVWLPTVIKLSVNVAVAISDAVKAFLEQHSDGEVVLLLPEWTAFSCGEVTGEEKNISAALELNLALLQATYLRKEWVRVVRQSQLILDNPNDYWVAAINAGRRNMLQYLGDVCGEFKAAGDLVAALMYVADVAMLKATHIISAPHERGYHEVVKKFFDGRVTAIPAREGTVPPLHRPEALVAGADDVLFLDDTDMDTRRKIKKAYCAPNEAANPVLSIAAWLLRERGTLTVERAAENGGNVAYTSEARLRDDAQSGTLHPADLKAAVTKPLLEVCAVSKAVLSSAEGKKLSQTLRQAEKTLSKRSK
Put plainly: Trypanosoma cruzi tyrosyl tRNA synthetase (TcYRS) _High Tyrosine SOP. Note: in the data most compounds retested in dose-response had high values. The following applies: 30 µM. It counts as functional.

In assay [8] the target is T4, Tyrosyl-tRNA synthetase, putative (Trypanosoma cruzi (strain CL Brener)). Put plainly: Trypanosoma cruzi tyrosyl tRNA synthetase (TcYRS) SOP. The following applies: 30 µM. In kind it is functional.
In assay [9] the target is Chromo domain-containing protein 1 (Saccharomyces cerevisiae (strain ATCC 204508 / S288c) (Baker's yeast)) (UniProt P32657). Put plainly: ScCHD-1 Enzyme Inhibition Assay. Note: in the data most compounds retested in dose-response had high values. The following applies: 30 µM. It counts as functional.
Chromo domain-containing protein 1 (Saccharomyces cerevisiae (strain ATCC 204508 / S288c) (Baker's yeast)), sequence (P32657 whole entry, the tested form may be a part): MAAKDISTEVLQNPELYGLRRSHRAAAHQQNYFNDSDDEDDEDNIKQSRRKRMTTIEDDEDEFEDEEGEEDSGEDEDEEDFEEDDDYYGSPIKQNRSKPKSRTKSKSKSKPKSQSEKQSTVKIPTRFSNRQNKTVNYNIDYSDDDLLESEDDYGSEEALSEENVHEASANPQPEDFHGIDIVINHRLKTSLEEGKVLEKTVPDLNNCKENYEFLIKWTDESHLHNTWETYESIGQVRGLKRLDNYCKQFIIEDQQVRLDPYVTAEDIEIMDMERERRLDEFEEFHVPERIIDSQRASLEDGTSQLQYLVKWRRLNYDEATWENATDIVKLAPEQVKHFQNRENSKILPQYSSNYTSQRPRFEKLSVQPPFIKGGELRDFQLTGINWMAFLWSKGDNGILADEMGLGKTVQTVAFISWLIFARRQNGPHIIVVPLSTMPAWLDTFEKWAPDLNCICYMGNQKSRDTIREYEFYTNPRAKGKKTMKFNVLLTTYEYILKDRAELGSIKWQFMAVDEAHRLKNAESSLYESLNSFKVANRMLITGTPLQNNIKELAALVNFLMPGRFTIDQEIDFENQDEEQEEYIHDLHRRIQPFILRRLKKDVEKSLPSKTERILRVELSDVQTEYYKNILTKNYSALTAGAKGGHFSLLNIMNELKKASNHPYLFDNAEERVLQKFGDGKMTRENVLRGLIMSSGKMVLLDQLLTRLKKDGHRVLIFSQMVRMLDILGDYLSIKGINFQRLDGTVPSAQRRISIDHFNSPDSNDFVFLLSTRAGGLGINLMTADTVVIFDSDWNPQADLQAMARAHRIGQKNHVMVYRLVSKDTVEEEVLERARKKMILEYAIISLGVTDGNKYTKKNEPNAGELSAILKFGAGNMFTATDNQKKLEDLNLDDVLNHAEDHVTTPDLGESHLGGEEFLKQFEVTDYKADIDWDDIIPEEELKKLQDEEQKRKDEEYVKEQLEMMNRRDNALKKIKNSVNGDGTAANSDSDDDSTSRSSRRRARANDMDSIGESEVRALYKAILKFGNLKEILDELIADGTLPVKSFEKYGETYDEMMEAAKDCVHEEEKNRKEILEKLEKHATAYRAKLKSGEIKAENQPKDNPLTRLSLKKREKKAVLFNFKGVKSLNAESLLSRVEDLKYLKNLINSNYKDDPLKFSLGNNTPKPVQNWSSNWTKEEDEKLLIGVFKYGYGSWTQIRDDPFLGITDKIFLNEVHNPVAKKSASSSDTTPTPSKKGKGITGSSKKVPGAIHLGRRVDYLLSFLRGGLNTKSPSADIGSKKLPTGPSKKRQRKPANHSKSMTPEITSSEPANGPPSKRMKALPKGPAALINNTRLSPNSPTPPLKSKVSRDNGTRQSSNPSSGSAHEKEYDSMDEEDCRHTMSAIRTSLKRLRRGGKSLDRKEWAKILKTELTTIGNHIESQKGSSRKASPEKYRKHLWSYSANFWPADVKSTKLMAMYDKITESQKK

Sialic acid-binding Ig-like lectin 9 (Homo sapiens), sequence (Q9Y336 whole entry): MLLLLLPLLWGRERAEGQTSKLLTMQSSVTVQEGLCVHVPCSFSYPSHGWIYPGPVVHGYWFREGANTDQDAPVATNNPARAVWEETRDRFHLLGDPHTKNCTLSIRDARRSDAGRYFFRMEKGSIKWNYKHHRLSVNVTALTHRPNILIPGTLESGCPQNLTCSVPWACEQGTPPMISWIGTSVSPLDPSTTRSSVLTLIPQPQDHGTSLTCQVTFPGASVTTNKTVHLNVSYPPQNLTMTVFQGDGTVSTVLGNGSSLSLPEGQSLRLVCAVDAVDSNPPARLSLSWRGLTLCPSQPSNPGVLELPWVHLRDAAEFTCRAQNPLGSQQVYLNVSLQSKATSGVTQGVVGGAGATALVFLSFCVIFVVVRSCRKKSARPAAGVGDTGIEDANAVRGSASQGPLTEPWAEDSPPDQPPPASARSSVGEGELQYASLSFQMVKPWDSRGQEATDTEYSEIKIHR
Protein translocase subunit SecA (Escherichia coli (strain K12)), sequence (P10408 whole entry): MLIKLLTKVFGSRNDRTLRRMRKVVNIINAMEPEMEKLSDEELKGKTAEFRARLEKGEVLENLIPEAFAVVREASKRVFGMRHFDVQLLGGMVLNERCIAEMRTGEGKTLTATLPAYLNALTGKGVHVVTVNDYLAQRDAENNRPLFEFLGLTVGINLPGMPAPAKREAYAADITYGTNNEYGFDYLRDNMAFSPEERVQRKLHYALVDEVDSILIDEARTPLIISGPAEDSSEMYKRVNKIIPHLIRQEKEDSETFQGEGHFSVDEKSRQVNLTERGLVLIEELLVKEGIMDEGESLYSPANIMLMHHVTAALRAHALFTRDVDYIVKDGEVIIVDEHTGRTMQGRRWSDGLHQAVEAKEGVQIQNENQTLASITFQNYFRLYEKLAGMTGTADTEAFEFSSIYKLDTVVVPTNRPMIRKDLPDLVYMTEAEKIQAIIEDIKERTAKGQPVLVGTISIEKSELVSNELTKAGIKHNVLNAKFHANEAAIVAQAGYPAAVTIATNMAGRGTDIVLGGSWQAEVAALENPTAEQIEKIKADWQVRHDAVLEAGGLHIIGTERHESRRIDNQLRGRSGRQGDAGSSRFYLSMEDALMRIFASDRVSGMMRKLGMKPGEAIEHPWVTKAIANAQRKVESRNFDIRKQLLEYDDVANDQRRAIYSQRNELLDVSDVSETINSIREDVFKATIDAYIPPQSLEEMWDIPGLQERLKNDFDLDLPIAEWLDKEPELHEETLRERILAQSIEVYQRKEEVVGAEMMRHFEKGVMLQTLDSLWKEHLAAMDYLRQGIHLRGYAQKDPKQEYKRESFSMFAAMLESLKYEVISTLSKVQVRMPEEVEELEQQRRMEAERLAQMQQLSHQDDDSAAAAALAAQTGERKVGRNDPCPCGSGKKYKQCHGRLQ

On to `CN(Cc1ccc(F)cc1)CC1(O)CCN(C(=O)c2cccn2C)C1` (centres undefined), for which the Percent Effect in assay [1] was -6.43%; in assay [2], 13.3%; in [3], 2.06%; in [4] it was 5.19%; in the assay with Trypanosoma cruzi it was 3.15%; in assay [5] it was -4.43%. Besides, the Percent Effect was 0.969% in assay [6]; 3% in the assay listed under Homo sapiens; 6.38% in [7]; 8.97% in assay [8]; -9.32% in assay [9].
Regarding `CNc1cc(CNC(=O)c2ccccc2)nc(-c2ccncc2)n1`, the Percent Effect was -5.75% in assay [1]; 9.46% in assay [2]; 9.36% in assay [3]; -2.66% in assay [4]; 3.56% with Trypanosoma cruzi; -71.7% in assay [5]. For the same molecule, the Percent Effect in [6] was 15.8%; in the assay listed under Homo sapiens, 1.41%; in assay [7], 5.38%; in assay [8], 14.3%; in assay [9], -13.8%.
Consider `COCc1cccc(CNCc2c(C)nn(C)c2N(C)C)c1`, for which the Percent Effect in [1] was -6.8%; in [2], 18.9%; in assay [3], -21.5%; in assay [4] it was 9.53%; in the assay with Trypanosoma cruzi, 7.64%; in assay [5] it was -4.01%. Besides, the Percent Effect in [6] was 12.4%; in the assay filed under Homo sapiens, 4.56%; in assay [7] it was 7.39%; in assay [8], 23.5%; in [9] it was -13.6%.
With `O=C(COCc1ccccc1)N1CCCC(n2cncn2)C1` (centres undefined), the Percent Effect is -4.9% in [1]; 16.2% in assay [2]; -5.92% in [3]; 0.0525% in assay [4]; 1.79% in the assay on Trypanosoma cruzi; -2.4% in assay [5]. For the same molecule, the Percent Effect is 7.57% in [6]; 11.4% in the assay filed under Homo sapiens; 6.4% in assay [7]; 18.5% in [8]; -4.59% in assay [9].
As to `Cc1cnn(CC2CCCN2C(=O)c2ccc3[nH]nnc3c2)c1` (centres undefined), the Percent Effect in assay [1] was -1.48%; in assay [2], 8.86%; in assay [3], -1.94%; in [4] it was -8.54%; with Trypanosoma cruzi it was 2.97%; in [5], -2.8%. The Percent Effect was 17.5% in assay [6]; 2.88% in the assay filed under Homo sapiens; 1.04% in [7]; 10.1% in assay [8]; -4.85% in [9].
Take `Cc1nc(C)n(CC2CCCN(Cc3nnc(C(C)(C)C)o3)C2)n1` (centres undefined): the Percent Effect in assay [1] was -3.5%; in assay [2], 10.5%; in [3] it was 5.56%; in assay [4] it was -2.35%; in the assay on Trypanosoma cruzi it was 5.55%; in assay [5], 0%. The Percent Effect in assay [6] is 7.77%; in the assay listed under Homo sapiens, -1.74%; in [7], 2.13%; in assay [8], 5.2%; in [9], -3.94%.
`COc1ccc(-c2nnc(SC(C)C(=O)NCC(C)C)[nH]2)c(OC)c1` (centres undefined): the Percent Effect was -3.62% in assay [1]; 10.5% in assay [2]; 2.87% in [3]; 6.11% in assay [4]; 1.27% in the assay on Trypanosoma cruzi; -3.55% in assay [5]. Further, the Percent Effect was found to be 13.5% in assay [6]; 91.3% in the assay filed under Homo sapiens; 3.19% in [7]; 18.2% in assay [8]; 2.44% in assay [9].
Regarding `CC1=NN(c2ccc(C(=O)N3CCCC(n4ccnc4)C3)cc2)CC1` (centres undefined), the Percent Effect in assay [1] was -5.1%; in assay [2], 10.1%; in assay [3], -5.15%; in assay [4], 0.444%; in the assay on Trypanosoma cruzi, 9.35%; in [5], -1.9%. Besides, the Percent Effect in assay [6] is -1.06%; in the assay filed under Homo sapiens, 15.8%; in assay [7], 10.3%; in assay [8], 16.5%; in assay [9] it was -6.17%.
Take `Cc1noc([C@@H]2C[C@H]3OCC[C@H]3N(S(=O)(=O)c3cccnc3)C2)n1`: the Percent Effect in assay [1] is -2.85%; in assay [2], 11%; in assay [3] it was -6.86%; in assay [4], 6.79%; with Trypanosoma cruzi, 5.75%; in assay [5], -5.19%. The Percent Effect was 4.02% in assay [6]; -3.51% in the assay filed under Homo sapiens; 3.12% in assay [7]; 11.1% in [8]; -6.9% in assay [9].
